The values that follow come from PubChem BioAssay (Tox21).

Experiment [1] in a line: Nuclear factor erythroid 2-related factor 2/antioxidant responsive element (Nrf2/ARE) small molecule agonists: qHTS cell viability counter screen in human keratinocytes (AID 1919968; active means well fitted curve in the direction sought with a large enough effect in the repeat runs; an effect the other way counts as inactive or inconclusive; further: nearly all actives have a fitted effect of over 55% in size; further: potency means the concentration at half of the fitted maximal effect). An outline of the steps:
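KeratinoSens HaCaT cells, 1,500/well, preincubated 5 h, then exposed to compounds in DMSO for 23 h at 37 C/5% CO2. Viability read as CellTiter-Fluor fluorescence after 1 h, in the same wells as the ARE-luciferase read.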

The nature of experiment [2]: Nuclear factor erythroid 2-related factor 2/antioxidant responsive element (Nrf2/ARE) small molecule agonists: luciferase reporter gene qHTS assay in human keratinocytes (AID 1919969). Further: nearly all actives have a fitted effect of over 35% in size. Further: potency means the concentration at half of the fitted maximal effect.
Experiment [3] deals with Gonadotropin-releasing hormone receptor (Homo sapiens) (UniProt P30968). The experiment can be described thus: Human gonadotropin-releasing hormone receptor (GnRHR) small molecule agonists, calcium flux assay in GnRHR-HEK293 cells (AID 1920063). Further: nearly all actives have a fitted effect of over 35% in size. An outline of the steps:
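HEK293 cells stably expressing human GnRHR were dye-loaded for 1 h at 37 C. Compound was added in agonist mode and fluorescence (Ex/Em 480/540) recorded kinetically for 3 min. Fifteen concentrations, triplicates.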

Experiment [4] addresses KiSS-1 receptor (Homo sapiens) (UniProt Q969F8). Kind of experiment: Human kisspeptin (KISS1R) small molecule agonists, calcium flux assay in KISS1R-HEK293 cells (AID 1920064; active means well fitted curve in the direction sought with a large enough effect in the repeat runs; an effect the other way counts as inactive or inconclusive). The essentials:
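HEK293 cells stably expressing human KISS1R were loaded with calcium dye for 1 h at 37 C, then given compound; fluorescence (Ex/Em 480/540) was read kinetically for 3 min. Fifteen concentrations, triplicate.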

The nature of experiment [5]: G protein-coupled receptor (GPCR) small molecule agonists, calcium flux assay: HEK293 wild type cell line counter screen (AID 1920065). An outline of the steps:
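Wild-type HEK293 cells plated 18 h, loaded with calcium dye 1 h at 37 C, then compounds added in agonist mode (ATP as positive control). Kinetic fluorescence Ex/Em 480/540 recorded 3 min at 1 sec intervals; 15 concentrations, triplicate.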

A short description of experiment [6]: p53 small molecule agonists, cell-based qHTS assay with human liver microsomes (AID 1963577). An outline of the steps:
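Cells carrying a p53-responsive bla reporter were rested 5 h (37 C, 5% CO2) before compound transfer. Human liver microsomes plus NADPH, 0.5 mg/mL final apiece, supplied metabolism during the 16 h 37 C exposure.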

Experiment [7] can be described thus: p53 small molecule agonists, cell-based qHTS assay with rat liver microsomes (AID 1963578). The essentials:
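Fluorescence from a beta-lactamase reporter under a p53 response element was measured after cells had been incubated 16 h at 37 C with test compound and rat liver microsomes plus NADPH (0.5 mg/mL final each).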

Experiment [8] can be described thus: p53 small molecule agonists, cell-based qHTS assay with human liver microsomes: qHTS cell viability counter screen (AID 1963579). Further: nearly all actives have a fitted effect of over 45% in size. The essentials:
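Seed p53RE-bla cells at 4,000 per well; incubate 5 h at 37 C; add compound, human liver microsomes and NADPH; incubate 16 h at 37 C; add CellTiter-Glo; after 30 min at room temperature, read luminescence.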

Experiment [9] is described as follows: p53 small molecule agonists, cell-based qHTS assay with rat liver microsomes: qHTS cell viability counter screen (AID 1963580). Further: nearly all actives have a fitted effect of over 45% in size. The essentials: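 p53RE-bla HCT-116 cells were exposed 16 h at 37 C to compounds with rat liver microsomes (0.5 mg/mL) and NADPH (0.5 mg/mL). Viability was measured in the same wells as ATP content by CellTiter-Glo luminescence.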

Experiment [10] can be described thus: p53 small molecule agonists, cell-based qHTS assay: qHTS cell viability counter screen (AID 1963581). Further: nearly all actives have a fitted effect of over 45% in size. The essentials:
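p53RE-bla HCT-116 cells, compounds added 5 h after plating and incubated 16 h at 37 C. Cytotoxicity measured in the same wells as intracellular ATP by CellTiter-Glo luminescence after 30 min at room temperature.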

Experiment [11] addresses 5-hydroxytryptamine receptor 2A (Homo sapiens) (UniProt P28223). The experiment can be described thus: 5-hydroxytryptamine receptor 2A (HTR2A) small molecule agonists, cell-based qHTS assay (AID 1963587). Further: nearly all actives have a fitted effect of over 30% in size. The essentials:
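CHO cells stably expressing human HTR2A, plated 18 h, loaded with calcium dye 1 h at 37 C. Agonist mode: compounds added and intracellular calcium fluorescence recorded kinetically for 2 min at 1 sec intervals.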

Experiment [12] concerns the target Muscarinic acetylcholine receptor M1 (Homo sapiens) (UniProt P11229). Kind of experiment: Cholinergic receptor muscarinic 1 (CHRM1) small molecule antagonists, cell-based qHTS assay (AID 1963588). Further: nearly all actives have a fitted effect of over 40% in size. An outline of the steps:
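CHRM1-CHO calcium-flux assay, antagonist mode. Cells were seeded 18 h, dye-loaded 1 h at 37 C and given compound for 5 min at RT, then acetylcholine was added at 50nM. FDSS fluorescence was read 3 min; 15 concentrations, three runs.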

The target is the same in experiment [13]. The experiment can be described thus: Cholinergic receptor muscarinic 1 (CHRM1) small molecule agonists, cell-based qHTS assay (AID 1963589). Further: nearly all actives have a fitted effect of over 35% in size. An outline of the steps: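 CHO cells stably expressing human CHRM1 were loaded with calcium dye for 1 h at 37 C, then compound was added in agonist mode. Intracellular calcium fluorescence was followed kinetically at 1 s intervals. Fifteen concentrations were tested in three independent runs.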

A short description of experiment [14]: cAMP Responsive Elements (CRE) small molecule agonists, cell-based qHTS assay (AID 1963590). The essentials:
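CRE-bla HEK 293T cells, 2,000/well in DMEM with 10% dialyzed FBS and 25 mM HEPES, pre-incubated 18 h at 37 C, then exposed to compound 3 h at 37 C. Beta-lactamase reporter read with LiveBLAzer B/G FRET substrate after 2 h at room temperature.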

Experiment [15] has as its target Beta-2 adrenergic receptor (Homo sapiens) (UniProt P07550). Kind of experiment: Adrenergic beta2 receptor (ADRB2) small molecule antagonists, cell-based qHTS assay (AID 1963592). Further: series mostly up to about 92 µM; nearly all actives have a fitted effect of over 50% in size. An outline of the steps:
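Cells (CHO, stable ADRB2 overexpression) incubated 18-20hr at 37C; compounds added from DMSO; agonist mix (1nM isoproterenol, 100uM IBMX, 25uM Ro-20-1724) added; 0.5hr RT; d2-cAMP and anti-cAMP-cryptate added; 1hr RT; 665/615 nm read.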

For experiment [16], the target named is D(2) dopamine receptor (Homo sapiens) (UniProt P14416). The experiment can be described thus: Dopamine D2 receptor (DRD2) small molecule agonists, cell-based qHTS assay (AID 1963594). Further: nearly all actives have a fitted effect of over 35% in size. An outline of the steps:
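HEK293 cells stably expressing human DRD2, pre-treated with PDE inhibitor Ro20-1724 (0.1 mM final) and compound 10 min at room temperature, then stimulated with NKH477 (200nM […]) for 30 min. cAMP read by HTRF (665/620 nm).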

Experiment [17] shares this target. The experiment can be described thus: Dopamine D2 receptor (DRD2) small molecule antagonists, cell-based qHTS assay (AID 1963595; active means well fitted inhibition curve with a large enough effect in the signal ratio in the repeat runs, with a control signal flat; the % refers to the signal ratio). An outline of the steps:
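In this cell-based antagonist screen, compounds act for 10 min at room temperature before a 30 min challenge with 12 nM quinpirole and 200 nM NKH477. cAMP is quantified by HTRF competition in DRD2-HEK293 cells containing 0.1 mM Ro20-1724.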

Experiment [18] addresses 5-hydroxytryptamine receptor 2A (Homo sapiens) (UniProt P28223). The experiment can be described thus: 5-hydroxytryptamine receptor 2A (HTR2A) small molecule antagonists, cell-based qHTS assay (AID 1963586). Further: nearly all actives have a fitted effect of over 45% in size. The essentials:
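Antagonist-mode intracellular calcium assay: DOI (4 nM) added after 5 min compound pre-incubation at room temperature to dye-loaded HTR2A-CHO cells. Fluorescence followed for 3 min, sampled every second.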

Experiment [19] in a line: cAMP Responsive Elements (CRE) small molecule antagonists, cell-based qHTS assay (AID 1963591; active means well fitted inhibition curve with a large enough effect in the signal ratio in the repeat runs, not every such curve was filed as active; the % refers to the signal ratio). The essentials: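 CRE-bla HEK293T cells plated 18 h, then given compound plus NKH477 at 0.25 uM final for 3 h at 37C. Beta-lactamase reporter read with LiveBLAzer B/G FRET substrate after 2 h at room temperature.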
In experiment [20] the target is Beta-2 adrenergic receptor (Homo sapiens) (UniProt P07550). Kind of experiment: Adrenergic beta2 receptor (ADRB2) small molecule agonists, cell-based qHTS assay (AID 1963593).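 Further: CHO cells stably overexpressing human ADRB2.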 An outline of the steps: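 CHO cells stably over-expressing ADRB2 were plated overnight at 37C, then dosed with compounds plus a stimulation mix containing 100uM IBMX and 25uM Ro-20-1724 for 0.5hr at room temperature. cAMP was measured by HTRF competition, 1hr.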
Chain of Beta-2 adrenergic receptor (Homo sapiens) (P07550 whole entry, looked up): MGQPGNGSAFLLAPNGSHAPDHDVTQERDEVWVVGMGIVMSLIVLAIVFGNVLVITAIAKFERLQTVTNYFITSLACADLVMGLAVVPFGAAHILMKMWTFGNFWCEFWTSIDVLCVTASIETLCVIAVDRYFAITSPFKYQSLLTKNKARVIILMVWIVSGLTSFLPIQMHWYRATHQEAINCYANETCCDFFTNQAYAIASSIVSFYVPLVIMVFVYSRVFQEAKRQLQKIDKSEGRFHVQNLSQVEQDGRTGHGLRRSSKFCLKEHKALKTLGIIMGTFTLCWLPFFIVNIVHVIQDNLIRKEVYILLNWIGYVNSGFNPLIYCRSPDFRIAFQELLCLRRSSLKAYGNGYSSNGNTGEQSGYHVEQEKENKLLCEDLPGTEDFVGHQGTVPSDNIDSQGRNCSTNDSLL

A number with no mark means an inactive call. Records with an inconclusive call do not appear. Activity calls are given as the source filed them. Unless noted, the call rests on the fitted dose curve.
On the % scale 0 is the no-effect control and ±100 the full control effect.

Chain of Gonadotropin-releasing hormone receptor (Homo sapiens) (P30968 whole entry, looked up): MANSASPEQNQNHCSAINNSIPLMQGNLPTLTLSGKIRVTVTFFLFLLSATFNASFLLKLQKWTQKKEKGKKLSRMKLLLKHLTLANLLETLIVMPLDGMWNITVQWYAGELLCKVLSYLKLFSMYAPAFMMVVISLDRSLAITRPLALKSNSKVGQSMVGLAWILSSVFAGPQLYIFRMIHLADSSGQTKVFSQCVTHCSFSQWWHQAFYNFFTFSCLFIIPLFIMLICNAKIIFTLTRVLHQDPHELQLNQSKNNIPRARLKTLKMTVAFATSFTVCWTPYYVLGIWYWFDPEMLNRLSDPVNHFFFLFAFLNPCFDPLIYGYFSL
Chain of KiSS-1 receptor (Homo sapiens) (Q969F8 whole entry, looked up): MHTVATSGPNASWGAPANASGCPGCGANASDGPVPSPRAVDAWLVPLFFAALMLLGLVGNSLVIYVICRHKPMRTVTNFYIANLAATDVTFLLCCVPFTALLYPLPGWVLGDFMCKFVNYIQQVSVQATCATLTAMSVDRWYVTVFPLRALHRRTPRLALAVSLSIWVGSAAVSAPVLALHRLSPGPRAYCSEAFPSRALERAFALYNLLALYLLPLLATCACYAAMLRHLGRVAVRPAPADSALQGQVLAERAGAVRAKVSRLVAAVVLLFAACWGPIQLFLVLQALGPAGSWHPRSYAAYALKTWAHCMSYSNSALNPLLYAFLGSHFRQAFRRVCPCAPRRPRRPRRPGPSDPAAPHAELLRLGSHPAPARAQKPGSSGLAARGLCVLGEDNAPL
Chain of Muscarinic acetylcholine receptor M1 (Homo sapiens) (P11229 whole entry, looked up): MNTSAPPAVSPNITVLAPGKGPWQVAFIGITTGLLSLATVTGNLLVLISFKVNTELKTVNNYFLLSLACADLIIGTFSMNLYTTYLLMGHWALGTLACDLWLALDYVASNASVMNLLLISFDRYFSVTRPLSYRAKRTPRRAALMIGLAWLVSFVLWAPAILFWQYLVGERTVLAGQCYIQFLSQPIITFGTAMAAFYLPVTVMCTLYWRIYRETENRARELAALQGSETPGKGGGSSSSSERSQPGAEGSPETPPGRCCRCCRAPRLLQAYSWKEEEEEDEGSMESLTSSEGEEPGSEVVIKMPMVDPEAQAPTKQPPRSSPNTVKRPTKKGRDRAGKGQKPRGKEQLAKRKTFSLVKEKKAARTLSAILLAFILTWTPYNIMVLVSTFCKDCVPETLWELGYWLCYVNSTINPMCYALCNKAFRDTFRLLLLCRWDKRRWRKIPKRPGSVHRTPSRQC
Chain of 5-hydroxytryptamine receptor 2A (Homo sapiens) (P28223 whole entry, looked up): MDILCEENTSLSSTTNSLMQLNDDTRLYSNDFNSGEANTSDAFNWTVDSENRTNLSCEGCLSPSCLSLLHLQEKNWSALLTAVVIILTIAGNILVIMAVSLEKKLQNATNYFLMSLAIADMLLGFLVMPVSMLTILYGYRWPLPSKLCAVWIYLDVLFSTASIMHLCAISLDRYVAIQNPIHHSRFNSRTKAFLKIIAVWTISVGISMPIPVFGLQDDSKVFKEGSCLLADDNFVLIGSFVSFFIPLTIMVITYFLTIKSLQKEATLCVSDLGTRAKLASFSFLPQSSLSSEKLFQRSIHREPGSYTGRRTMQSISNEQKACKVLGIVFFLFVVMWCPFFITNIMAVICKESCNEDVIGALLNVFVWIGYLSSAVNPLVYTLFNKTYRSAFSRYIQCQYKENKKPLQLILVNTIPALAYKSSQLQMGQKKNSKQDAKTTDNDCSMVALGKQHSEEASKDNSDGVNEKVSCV
Chain of D(2) dopamine receptor (Homo sapiens) (P14416 whole entry, looked up): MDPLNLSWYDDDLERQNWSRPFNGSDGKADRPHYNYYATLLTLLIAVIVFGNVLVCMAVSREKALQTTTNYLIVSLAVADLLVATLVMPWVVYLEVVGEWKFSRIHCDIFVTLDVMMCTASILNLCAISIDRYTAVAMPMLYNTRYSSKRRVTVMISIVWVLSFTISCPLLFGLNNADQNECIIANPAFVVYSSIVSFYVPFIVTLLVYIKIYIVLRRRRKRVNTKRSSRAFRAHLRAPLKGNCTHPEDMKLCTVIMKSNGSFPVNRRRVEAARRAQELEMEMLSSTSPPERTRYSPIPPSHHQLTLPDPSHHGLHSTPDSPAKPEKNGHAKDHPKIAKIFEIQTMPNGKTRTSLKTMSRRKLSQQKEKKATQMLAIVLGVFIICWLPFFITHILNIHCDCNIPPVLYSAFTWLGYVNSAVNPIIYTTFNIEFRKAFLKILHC

As for `C/C=C(/C(=C/C)c1ccc(OC(C)=O)cc1)c1ccc(OC(C)=O)cc1`, the Potency entry in experiment [1], in experiment [2], in [3], in experiment [6], in experiment [7] and in experiment [8] was “inactive” in each case. The Potency result in experiment [9], in experiment [10], in experiment [11], in [12], in experiment [13] and in experiment [14] was “inactive” in each case. Besides, the Potency result in [15], in experiment [16] and in experiment [17] was “inactive” throughout. Moreover, the result in experiment [4] and in [5] was inactive.
Consider `C/C=C/C=C/CCCCCCCO`, for which the Potency entry in [1], in experiment [3], in [6], in [7], in experiment [8] and in [9] was “inactive” in each case. Moreover, the Potency entry in experiment [10], in experiment [18], in experiment [12], in experiment [13], in experiment [15] and in [16] was “inactive” each time. In experiment [2], the Potency is 68.6 µM (active). The result in [4] and in experiment [5] was inactive.
Regarding `C=C(C)C(=O)OCC[N+](C)(C)C`, the Potency entry in [1], in experiment [3], in experiment [6], in experiment [7], in [8] and in [9] was “inactive” each time. Moreover, the Potency entry in [10], in [11], in experiment [13], in [14], in [19] and in experiment [20] was “inactive” in each case. The Potency entry in experiment [16] was “inactive”. For the same molecule, the Potency in experiment [2] was 60.9 µM (active). The outcome in [4] and in experiment [5] was inactive.
For the molecule `CCOC(=O)N1CCC(n2c(=O)[nH]c3cc(Cl)ccc32)CC1`, the Potency entry in experiment [1], in experiment [2], in experiment [3], in experiment [6], in [7] and in experiment [8] was “inactive” each time. Also, the Potency entry in [9], in [10], in [18], in [12], in experiment [13] and in experiment [16] was “inactive” throughout. Also, the outcome in experiment [4] and in experiment [5] was inactive.
For `CCN(CCC#N)c1ccc(N=Nc2ccc([N+](=O)[O-])cc2)cc1`, the Potency result in experiment [1], in experiment [2], in experiment [3], in [6], in experiment [7] and in [8] was “inactive” in each case. The Potency result in [9], in experiment [10], in experiment [18], in experiment [12], in experiment [13] and in experiment [14] was “inactive” each time. The Potency entry in [19], in [15], in experiment [16] and in experiment [17] was “inactive” in each case. In addition, the outcome in experiment [4] and in [5] was inactive.
Consider `O=C(O)C[C@H](O)C[C@H](O)/C=C/c1c(C2CC2)nc2ccccc2c1-c1ccc(F)cc1`, for which the activity change, negative = cytotoxicity in [1] is -15.1% [at 19 µM]; in [8] it was -1.08% [at 13.5 µM]; in experiment [9], 1.65% [at 13.5 µM]; in [10], 0.0104% [at 13.5 µM]. Also, in experiment [2], the activity, positive = activation was -21.1% [at 19 µM]. The activity change in [3] was -1.52% [at 11.8 µM, stronger effect = higher value]. Besides, the activation in experiment [4] was -0.214% [at 15.8 µM]; in [5], -0.173% [at 11.8 µM]; in experiment [6], -13.7% [at 13.5 µM]; in experiment [7], -4.07% [at 13.6 µM]; in experiment [11] it was -5.4% [at 15.9 µM]; in [14], 0.303% [at 19 µM]. For the same molecule, in experiment [16], the activation was -0.0463% [at 19 µM]. Also, the activity, negative = inhibition in experiment [12] is 7.39% [at 12.6 µM]. In addition, the activity change, negative = inhibition in [15] was -0.968% [at 19 µM]; in experiment [17], 4% [at 18.9 µM].
In the case of `c1cc(N(CC2CO2)CC2CO2)ccc1Cc1ccc(N(CC2CO2)CC2CO2)cc1` (stereo unspecified), the Potency in experiment [1] is 43.3 µM (active); in experiment [2], 21.7 µM (active). Further, the Potency entry in [3], in experiment [6], in experiment [7], in experiment [8], in experiment [9] and in experiment [10] was “inactive” in each case. In addition, the Potency entry in [11], in [13], in [15], in experiment [16] and in experiment [17] was “inactive” each time. Further, the outcome in [4] and in experiment [5] was inactive.
